Screening data: PubChem, National Center for Advancing Translational Sciences (NCATS)
HPGD block = blocks human HPGD enzyme activity; P15428; purified HPGD, NADH fluorescence kinetic, PGE2 substrate; 150,000 tested, 4.3% active; Potency, µM, for inactives: top-dose activity change, negative = inhibition, hits mostly inhibitors; note: potency is the fitted concentration of half-maximal effect
Target sequence (P15428 whole entry, looked up): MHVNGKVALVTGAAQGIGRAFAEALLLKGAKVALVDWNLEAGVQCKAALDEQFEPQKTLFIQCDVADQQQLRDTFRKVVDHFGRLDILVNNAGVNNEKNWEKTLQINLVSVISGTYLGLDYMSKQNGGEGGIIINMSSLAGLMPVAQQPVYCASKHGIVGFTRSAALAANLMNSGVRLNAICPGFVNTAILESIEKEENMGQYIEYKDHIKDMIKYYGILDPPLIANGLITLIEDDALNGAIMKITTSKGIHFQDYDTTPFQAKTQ
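NADH formation kinetics: reaction with 30 uM PGE2 and 1 mM NAD+ (final), 20 nM enzyme, Tris-HCl pH 8 with Tween 20, after 15 min compound preincubation at room temperature. Fluorescence change, last versus first of five reads.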
PNC assembly inh = inhibitors of perinucleolar compartment assembly. activity change (PNC), negative = inhibition, % at 10 µM. AID 2417. PC3M PTB-GFP, PNC prevalence imaging, 16 h; stronger effect = lower value. 140,000 tested, 3.1% active;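 active = readout at or below -70, meaning at least 70% loss of cells showing the perinucleolar compartment, a nuclear body marking cancer cells; inconclusive = readout between -30 and a set limit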;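 note: plate controls were DMSO wells for no effect and camptothecin positive control wells for full effect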
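Compounds are pinned in duplicate onto adhered PC3M cells stably expressing GFP-tagged PTB and incubated 16 h at 37 C. Cells are then fixed, nuclei stained with Hoechst, and PNC-positive cells counted.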
IMPase cell inh = IMPase inhibition in cells; inhibition (IP1 accumulation), % at 46.1 µM; AID 901; 120,000 tested, under 10 active; CHO-M1 cells, IP1 accumulation, HTRF TR-FRET ratio; active = well fitted curve in the direction sought with a large enough effect in the signal ratio, not every such curve was filed as active; inconclusive = small, poorly fitted or top-dose-only effect, or a change in a side signal; inactive = no such curve, though single readings can be large or run the other way; the % refers to the signal ratio;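 note: cells stimulated with carbachol in lithium chloride buffer; plate controls were DMSO basal wells for no effect and reference inhibitor wells for full effect; higher means more IMPase inhibition seen as more IP1 and lower FRET ratio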
Target sequence (P97697 whole entry, looked up): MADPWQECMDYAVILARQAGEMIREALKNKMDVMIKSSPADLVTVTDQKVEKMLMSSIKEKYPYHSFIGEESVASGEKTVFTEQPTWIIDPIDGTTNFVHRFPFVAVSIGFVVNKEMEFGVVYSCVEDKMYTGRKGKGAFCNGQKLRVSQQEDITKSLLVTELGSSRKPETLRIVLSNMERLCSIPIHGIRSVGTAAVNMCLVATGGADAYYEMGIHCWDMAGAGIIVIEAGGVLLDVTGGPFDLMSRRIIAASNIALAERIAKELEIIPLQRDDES
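CHO-M1 cells (CHO stably expressing M1 receptor), compound up to 46 uM final, stimulated with carbachol (50 uM as added) in buffer with 50mM LiCl, pH 7.4, 30 min at 37C. Cytosolic IP1 read by TR-FRET; AC50 from Hill fits.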
ALDH1A1 block = inhibitors of human aldehyde dehydrogenase 1A1. Purified ALDH1A1, NADH fluorescence, propionaldehyde substrate. 220,000 tested, 7.3% active. AID 1030. Potency, µM (doses to about 75.3 µM), without a hit: at the top dose activity, negative = inhibition, actives largely listed as inhibitors. P00352;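 note: potency is the fitted concentration of half-maximal effect; plate controls were no enzyme wells and a reference inhibitor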
ALOX12 inhib = inhibitors of human 12-lipoxygenase (ALOX12) | P18054 | purified 12-hLO, xylenol orange hydroperoxide absorbance | Potency, µM (highest dose often 57.1 µM), for inactives: at the top dose activity change, negative = inhibition, usual class: inhibitors | 150,000 tested, 0.12% active | AID 1452; active = well fitted curve in the direction sought with a large enough effect; inconclusive = small, poorly fitted or top-dose-only effect, or another doubt; inactive = no such curve, though single readings can be large; an effect the other way counts as inactive or inconclusive; note: potency is the fitted concentration of half-maximal effect; nearly all actives have a fitted effect of over 55% in size
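Xylenol orange chromogenic assay: hydroperoxide from 12hLO oxidises Fe(II), giving red-shifted Fe(III)-XO absorbance. Conditions: 150 nM enzyme, 40 uM arachidonic acid, 25 mM Hepes pH 7.0, 0.01% Triton X-100, 30 min, room temperature.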
IMPase Li inh = IMPase inhibition in cells with lithium potentiation; CHO-M1 cells, IP1 TR-FRET (IP-One), carbachol + lithium; 210,000 tested, 0.35% active; Potency, µM (doses to about 59.4 µM), for inactives: at the top dose activity, negative = IMPase inhibition, hits mostly inhibitors; active = well fitted curve in the direction sought with a large enough effect; inconclusive = small, poorly fitted or top-dose-only effect, or another doubt; inactive = no such curve, though single readings can be large; an effect the other way counts as inactive or inconclusive;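 note: IP1 builds up when IMPase is blocked and the TR-FRET signal falls; potency is the fitted concentration of half-maximal effect; plate controls were basal vehicle for no effect and high inhibitor control for full effect; nearly all actives have a fitted effect of over 50% in size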
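Steps: plate 2000 CHO-M1 cells per well and culture 16–30 h; add compound and lithium; incubate 30 min, 37C; add d2-IP1 tracer and Eu cryptate anti-IP1 antibody in lysis buffer; read after 10 min at room temperature.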
* = called active by the depositor; [ ] = another dose, or the depositor's remark. The list is not random: actives were taken first. Their share in the collection is about 11%. Unless noted, calls come from the whole dose curve; as a rule, active = well fitted inhibition curve with a large enough effect (not every such curve was filed as active); inconclusive = small, poorly fitted or top-dose-only effect, or another doubt; inactive = no such curve, though single readings can be large or run the other way. Unless noted, % is set by controls: 0 for no effect and ±100 for the full control effect.

For COc1cccc(-c2nccc(NCc3ccccc3)n2)c1 the results were ALDH1A1 block inconclusive and IMPase Li inh 27%.
Screening CCCn1c(SCC(=O)Nc2nonc2C)nnc1-c1ccoc1C returned HPGD block -4%, PNC assembly inh 6, IMPase cell inh -2, ALDH1A1 block 0%, ALOX12 inhib 4% and IMPase Li inh 23%[38.3 µM].
`FC(F)Oc1ccc(NC(=S)NCc2ccccc2)cc1Cl` gave HPGD block 14µM*, PNC assembly inh -1, IMPase cell inh 3, ALDH1A1 block inconclusive, ALOX12 inhib inconclusive and IMPase Li inh 60%[38.3 µM].
`Cc1ccc(S(=O)(=O)NCCNC(=O)c2cc(OCC(F)(F)F)ccc2OCC(F)(F)F)cc1` gave HPGD block inconclusive, PNC assembly inh inconclusive, IMPase cell inh -9, ALDH1A1 block inconclusive, ALOX12 inhib -7% and IMPase Li inh 11µM*.
Screening Cc1cccc(N2CCN(C(=O)c3ccc(NS(=O)(=O)c4c(C)noc4C)cc3)CC2)c1C returned HPGD block -21%, PNC assembly inh 45, IMPase cell inh 2, ALDH1A1 block 14µM*, ALOX12 inhib -5% and IMPase Li inh 20%.
`COc1cc(NC(=O)CN2CC(c3ccccc3)CC2=O)cc(OC)c1` (configuration not stated) gave HPGD block 1%, PNC assembly inh -9, IMPase cell inh -6, ALDH1A1 block 7%, ALOX12 inhib -4% and IMPase Li inh 9%.
`Cc1cc(-c2ccccc2)c(C#N)c(=S)[nH]1` gave HPGD block 14µM*, PNC assembly inh 1, ALDH1A1 block 7.9µM*, ALOX12 inhib -11% and IMPase Li inh -10%.
Screening Cn1c(=Nc2ccccc2)sc2ccccc21 returned HPGD block -29%, PNC assembly inh 3, IMPase cell inh 2, ALDH1A1 block -4%, ALOX12 inhib 3% and IMPase Li inh 25%[38.3 µM].
COc1ccc(N2C(=O)CC(NC3CCCCNC3=O)C2=O)cc1 (configuration not stated) was read as HPGD block 0%, PNC assembly inh inconclusive, IMPase cell inh 7, ALDH1A1 block 20µM*, ALOX12 inhib -1% and IMPase Li inh 0%.
For Cn1c(=O)c2c(nc(CN3CCN(c4ccccc4F)CC3)n2CCN2CCOCC2)n(C)c1=O the results were HPGD block -9%, PNC assembly inh -100*, IMPase cell inh -12, ALDH1A1 block inconclusive, ALOX12 inhib -3% and IMPase Li inh 1%.
CCOC(=O)/C(=C/C=C1\Sc2ccccc2N1CC)C(C)=O was read as HPGD block 28µM*, PNC assembly inh 6, ALDH1A1 block 13µM*, ALOX12 inhib -11% and IMPase Li inh 42%.
Screening O=S(=O)(/N=C(/Nc1ccc(F)cc1F)c1ccccc1)c1ccccc1 returned HPGD block -14%, PNC assembly inh inconclusive, ALDH1A1 block 1%, ALOX12 inhib -3% and IMPase Li inh -1%.
Screening O=c1[nH]cnc2c1nc(Cl)n2C1OC(CO)C(O)C1O (configuration not stated) returned HPGD block -4%, ALDH1A1 block -1%, ALOX12 inhib 3% and IMPase Li inh 1%.
Screening O=C(CSc1nncs1)N1c2ccccc2Sc2ccccc21 returned HPGD block -8%, PNC assembly inh -18, IMPase cell inh 10, ALDH1A1 block 10µM*, ALOX12 inhib -3% and IMPase Li inh 22%[38.3 µM].
For CS(=O)(=O)N1CCN(c2ccccc2NC(=O)c2ccc(Br)o2)CC1 the results were HPGD block -7%, PNC assembly inh -25, IMPase cell inh 2, ALDH1A1 block 3.2µM*, ALOX12 inhib -3% and IMPase Li inh 1%[38.3 µM].
Screening O=C(CCl)NC(=O)NC12CC3CC(CC(C3)C1)C2 returned HPGD block -9%, PNC assembly inh 29, ALDH1A1 block 7.9µM*, ALOX12 inhib 0% and IMPase Li inh 4%.
C/C=C/C(=O)C[C@H]1CC[C@@H](C)[C@@H](CCO)O1 was read as HPGD block -2%, ALDH1A1 block inconclusive and IMPase Li inh 10%.
CCOc1ccc(N2C(=O)CC(Sc3nc(CC(C)C)ccc3C#N)C2=O)cc1 (configuration not stated) was read as ALDH1A1 block inconclusive and IMPase Li inh 3%.
